Molecules are shown by their SMILES. Inconclusive results are not listed. Where a call stands in place of a potency, no number is given. Activity calls are given as the source filed them. The call rests on the fitted dose curve; in most records, active means well fitted inhibition curve with a large enough effect; inconclusive means small, poorly fitted or top-dose-only effect; inactive means no such curve, though single readings can be large or run the other way.

For this assay, the system named is Zika virus NS2B-NS3 protease (unlinked complex). The assay is described as follows: Primary screen GU Rhodamine qHTS for Zika virus inhibitors: Unlinked NS2B-NS3 protease assay (AID 1347159). Further: nearly all actives have a fitted effect of over 60% in size. The procedure, abridged:
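Unlinked NS2B/NS3, 25 nM; Rhod110 peptide, 1.5 microM; compounds, up to 114 microM. Reaction run 15 min at RT in 10 mM Tris-HCl pH 8.0, 0.01% Tween 20; kinetic fluorescence change fitted with a 4-parameter Hill model.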
Potency means the concentration at half of the fitted maximal effect.

Regarding `CC1OC(OC2CCC3(C)C(CCC4(C)C3CC=C3C5CC(C)(C)CCC5(C(=O)OC5OC(CO)C(O)C(O)C5O)CCC34C(=O)O)C2(C)C)C(O)C(O)C1O` (centres undefined), the Potency entry was “inactive”.
Consider `COc1ccc(-c2cnc3ccc(NCc4ccc(S(N)(=O)=O)cc4)nn23)cc1OC`, for which the Potency entry was “inactive”.
In the case of `CC(C)[C@@H](CS(=O)(=O)C(C)C)N1C(=O)[C@@](C)(CC(=O)O)C[C@H](c2cccc(Cl)c2)[C@H]1c1ccc(Cl)cc1` it was 28.2 µM (active).
As to `Cc1noc(-c2ccc(-c3ccc(CC(=O)O)cc3)cc2)c1NC(=O)O[C@H](C)c1ccccc1`, the Potency was 14.1 µM (active).
In the case of `Cc1ccc(NC(=O)Nc2cc(C(F)(F)F)ccc2F)cc1Nc1ccc2c(c1)NC(=O)/C2=C\c1ccc[nH]1` it was 39.8 µM (active); in that of `CCC(C)/C=C(C)/C=C/c1cc2c(cn1)C(=O)C(C)(OC(C)=O)C(O)=C2Cl` (centres undefined), 10 µM (active).
In the case of `C[C@@H]1O[C@@H](O[C@@H]2CO[C@@H](O[C@H]3CC[C@@]4(C)C(CC[C@]5(C)C4CC=C4[C@@H]6CC(C)(C)CC[C@]6(C(=O)O[C@@H]6O[C@H](CO)[C@@H](O)[C@H](O)[C@H]6O)CC[C@]45C)[C@]3(C)CO)[C@H](O)[C@H]2O[C@@H]2O[C@H](CO)[C@@H](O)[C@H](O)[C@H]2O)[C@H](O)[C@H](O)[C@H]1O` (some centres undefined) it was “inactive”; in that of `CC(C)CC(=O)OC1OC=C(CO[C@@H]2O[C@H](CO)[C@@H](O)[C@H](O)[C@H]2O)C2CC(O)C(O)(CO)C12` (some centres undefined), “inactive”; in that of `COc1ccc([C@@H]2OC[C@H]3[C@@H]2CO[C@@H]3c2ccc(OC3OC(CO)C(O)C(O)C3O)c(OC)c2)cc1OC` (some centres undefined), “inactive”.
